Laboratory results as given in the supplement of paper PMC3545927.
The other results are listed elsewhere or left out. No count for the full screen is at hand.

Target: furin, P09958
Experiment: furin cleavage Z-score vs untreated control; higher = more cleavage, active = 3.5 or more, inactive = 1 or less, 8 variable residues between constant flanks
In short: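 Furin-free reactions served as the baseline for the cleavage Z-score, which is the log read count lowess-adjusted and scaled by median absolute deviation. Counts came from released DNA, adapter-tagged by PCR and sequenced. Purified furin had cut 8-mer peptides fused to a cDNA oligonucleotide on magnetic beads during 7.5, 15 or 30 min at 1:10 enzyme:substrate.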
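Note: purified furin at 1:10 enzyme:substrate in 50 mM HEPES pH 7.5.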

Sequence of furin, P09958 (P09958 whole entry): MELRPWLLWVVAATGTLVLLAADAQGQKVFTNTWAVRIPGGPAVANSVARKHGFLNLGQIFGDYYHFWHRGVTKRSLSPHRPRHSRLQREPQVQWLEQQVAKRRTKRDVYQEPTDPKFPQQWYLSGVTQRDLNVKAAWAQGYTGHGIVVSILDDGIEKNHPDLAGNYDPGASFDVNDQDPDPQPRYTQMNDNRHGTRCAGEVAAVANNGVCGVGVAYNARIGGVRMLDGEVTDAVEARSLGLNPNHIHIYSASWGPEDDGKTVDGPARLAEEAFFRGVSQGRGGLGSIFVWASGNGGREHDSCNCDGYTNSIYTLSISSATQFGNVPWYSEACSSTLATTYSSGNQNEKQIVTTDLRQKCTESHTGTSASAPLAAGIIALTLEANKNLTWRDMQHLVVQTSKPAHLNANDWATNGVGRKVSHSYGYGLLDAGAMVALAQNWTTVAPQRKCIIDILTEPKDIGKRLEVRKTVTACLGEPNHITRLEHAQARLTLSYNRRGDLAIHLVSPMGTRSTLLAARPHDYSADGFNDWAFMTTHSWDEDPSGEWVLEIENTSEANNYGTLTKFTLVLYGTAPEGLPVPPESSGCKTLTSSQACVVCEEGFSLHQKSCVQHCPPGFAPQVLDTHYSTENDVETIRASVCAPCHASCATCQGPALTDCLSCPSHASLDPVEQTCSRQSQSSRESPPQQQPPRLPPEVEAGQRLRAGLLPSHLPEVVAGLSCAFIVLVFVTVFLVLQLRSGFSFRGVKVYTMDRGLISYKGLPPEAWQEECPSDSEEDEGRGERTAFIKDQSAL

Sequence	furin cleavage Z-score (7.5 min)	furin cleavage Z-score (15 min)	furin cleavage Z-score (30 min)
CASCSSNVSVAGNASASA [HC1553]	1.25	-0.606 (inactive)	0.334 (inactive)
CAVVCCSDSYAGNASASA [HC2051]	-1.19 (inactive)	0.168 (inactive)	-0.153 (inactive)
CAGRRLARGSAGNASASA [HC1254]	3.43	4.7 (active)	6.13 (active)
CAYGRRRRRSAGNASASA [FS-519]	9.52 (active)	10.7 (active)	8.36 (active)
CAYGLRDARSAGNASASA [FS-900]	-0.0484 (inactive)	-0.398 (inactive)	-0.0248 (inactive)
CAEVPCHRGSAGNASASA [HC2396]	0.0196 (inactive)	1.61	1.87
CAQDARRARSAGNASASA [FS-845]	6 (active)	7.49 (active)	7.26 (active)
CAGSCRRARSAGNASASA [FS-1333]	8.24 (active)	6.66 (active)	7.27 (active)
CAPYILKRGSAGNASASA [NG2]	1.17	0.28 (inactive)	0.586 (inactive)
CAVAYQATVCAGNASASA [HC954]	-0.525 (inactive)	-0.292 (inactive)	-0.577 (inactive)
CAMFDSSVLCAGNASASA [HC916]	-1.5 (inactive)	-1.04 (inactive)	0.432 (inactive)
CADGRRFRQAAGNASASA [FS-1668]	-1.15 (inactive)	-1.53 (inactive)	-0.448 (inactive)
CAICTTPCSGAGNASASA [HC1944]	-1.41 (inactive)	-0.982 (inactive)	0.0737 (inactive)
CASTPCSVHLAGNASASA [HC2530]	-0.933 (inactive)	0.438 (inactive)	1.38
CALHVWIPPLAGNASASA [HC589]	1.25	1.42	0.509 (inactive)
CASRRRRARSAGNASASA [FS-872]	8.77 (active)	9.73 (active)	7.27 (active)

Sequence	furin cleavage Z-score (7.5 min)	furin cleavage Z-score (15 min)	furin cleavage Z-score (30 min)
CARSGRRRRSAGNASASA [FS-88]	5.85 (active)	5.32 (active)	4.99 (active)
CAPPRRLRRSAGNASASA [FS-841]	5.16 (active)	4.08 (active)	3.48
CARSGRSRSRAGNASASA [FS-1926]	-0.645 (inactive)	-0.505 (inactive)	-1.41 (inactive)
CARSGAPTYSAGNASASA [HC421]	0.424 (inactive)	-0.13 (inactive)	-0.882 (inactive)
CAAWRHRARSAGNASASA [HC1620]	0.0962 (inactive)	1.9	1.59
CAGRRRRHRSAGNASASA [FS-532]	9.48 (active)	10.3 (active)	6.94 (active)
CAIPKRLRRSAGNASASA [FS-35]	1.85	0.768 (inactive)	1.2
CAILNAASLAAGNASASA [HC537]	-1.87 (inactive)	-0.982 (inactive)	0.861 (inactive)
CATTPCYGSWAGNASASA [HC77]	0.0798 (inactive)	1.4	-0.0858 (inactive)
CALAHGVRVLAGNASASA [HC236]	0.101 (inactive)	1.37	0.879 (inactive)
CAPPRRRARSAGNASASA [FS-72]	11.2 (active)	10.8 (active)	7.57 (active)
CAPTDPRRRSAGNASASA [HC215]	0.57 (inactive)	3.28	0.563 (inactive)
CAPPWRLRRSAGNASASA [FS-1383]	9.19 (active)	9.31 (active)	7.39 (active)
CAPPRRRRRSAGNASASA [FS-948]	8.33 (active)	8.78 (active)	7.37 (active)
CARSTRDRRSAGNASASA [FS-1273]	11.6 (active)	13.1 (active)	9.03 (active)
